Measured values published in PubChem BioAssay (NCATS).
Several values for one entry are separate records, joined by “and”; a condition that tells them apart may be missing. Equal entries are not always repeated. Records with an inconclusive call do not appear. Unmarked numbers belong to inactive results. Activity calls are given as the source filed them. Unless noted, the call rests on the fitted dose curve; in most records, active means well fitted curve in either direction with a large enough effect (not every such curve was filed as active); inconclusive means small, poorly fitted or top-dose-only effect, or another doubt; inactive means flat fitted curve, though single readings scatter.

What was measured:
[1] = AP1 Signaling Pathway (AID 357); conditions: ME-180 (cervical carcinoma) AP-1-bla reporter, EGF-induced, beta-lactamase ratio, 5 h; at 38 µM (top of the series) unless noted;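 further: ME-180 reporter cells stimulated with EGF at its EC50 level; on the % scale 0 is the no-effect control and ±100 the full control effect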
Procedure, shortened: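 A ratiometric CCF4 readout (405 nm excitation; 460 and 530 nm emission) quantified AP-1-driven beta-lactamase in ME-180 cells after 5 h with compound and EC50 EGF; AC50 values were derived for activators and inhibitors.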

[2] = NFAT Signaling Pathway (AID 444); conditions: Jurkat NFAT-bla M1, carbachol, beta-lactamase ratio, 5 h; at 38 µM (top of the series) unless noted;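 further: carbachol stimulus at about its EC50 of 1 µM final; on the % scale 0 is the no-effect control and ±100 the full control effect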
Procedure, shortened: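 Jurkat cells with NFAT-driven β-lactamase reporter and co-expressed M1 receptor, stimulated with carbachol (final 1 uM, ~EC50), compound titration, 5 h at 37 °C. CCF4 loaded 1 h at RT; 460/530 nm ratio gave %activity and AC50.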

[3] = biological target: Cytochrome P450 1A2 (Homo sapiens) (UniProt P05177); test: p450-cyp1a2 (AID 410; calls by dose curve; further: potency means the concentration at half of the fitted maximal effect;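 on activity change, negative = inhibition: -100% = full effect of reference inhibitor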)
Cytochrome P450 1A2 (Homo sapiens), sequence (P05177 whole entry, looked up): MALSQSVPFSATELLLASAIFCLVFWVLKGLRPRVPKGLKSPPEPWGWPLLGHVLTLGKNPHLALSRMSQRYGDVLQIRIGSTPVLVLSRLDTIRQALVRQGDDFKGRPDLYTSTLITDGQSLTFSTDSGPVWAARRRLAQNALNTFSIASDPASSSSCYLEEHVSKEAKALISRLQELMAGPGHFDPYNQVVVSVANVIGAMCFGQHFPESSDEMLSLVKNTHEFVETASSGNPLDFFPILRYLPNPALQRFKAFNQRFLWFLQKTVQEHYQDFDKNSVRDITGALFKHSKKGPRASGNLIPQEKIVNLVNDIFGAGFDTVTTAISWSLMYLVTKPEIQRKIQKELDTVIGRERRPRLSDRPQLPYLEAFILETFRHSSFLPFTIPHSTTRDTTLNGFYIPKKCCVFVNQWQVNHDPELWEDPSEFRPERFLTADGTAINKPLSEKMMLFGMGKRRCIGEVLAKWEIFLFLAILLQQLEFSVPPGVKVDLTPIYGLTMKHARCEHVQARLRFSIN
Procedure, shortened: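 Human CYP1A2 (20nM) demethylated Luciferin-ME at its Km (100uM) in 100mM KPO4. After 10 min compound preincubation, NADPH regeneration ran the reaction 60 min at room temperature. Luciferin was read by luminescence, normalized to 57 uM furafylline.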

Row | SMILES | activity change, negative = inhibition [1] | activity change, negative = inhibition [2] | Potency [3]
1 | Nc1ncnc2c1ncn2C1CCCC1 | -12.9% | 11.8% | –
2 | NC1(C(=O)O)CC1 | 11.9% | -11.2% | –
3 | O=C(c1ccc2c(c1)OCCO2)N1CCCCC1 | 1.86% | 5.58% | –
4 | O=C(O)c1cc(=O)cc(C(=O)O)[nH]1 | -11.2% | -5.4% | –
5 | NS(=O)(=O)c1cccc2c1c([N+](=O)[O-])cc1nc(O)c(O)nc12 | 7.91% | 5.62% | –
6 | O=C(O)C1CCNCC1 | -3.06% | 11.3% | –
7 | O=C(O)/C(=C/c1c(C(=O)O)[nH]c2cc(Cl)cc(Cl)c12)c1ccccc1 | 1.71% | -3.51% | –
8 | CCCn1c(=O)c2[nH]c(-c3ccc(S(=O)(=O)O)cc3)nc2n(CCC)c1=O | 7.54% | 13.8% | –
9 | COc1ccccc1N1CCN(CCCNc2c(C)c(=O)n(C)c(=O)n2C)CC1 | 8.51% | -22.9% | –
10 | [Li+] | 3.61% | 1.3% | inactive
11 | CN(C)CCC(c1ccc(Br)cc1)c1ccccn1 (centres undefined) | 14% [at 17.2 µM] | -90.1% [at 17.2 µM] (active) | –
12 | Cn1cc(C(=O)OCC2CCN(CCNS(C)(=O)=O)CC2)c2ccccc21 | -4.52% | -2.1% | 12.6 µM (active) and 15.8 µM (active)
13 | C[C@H](O)C(=O)C1=Nc2c(nc(N)[nH]c2=O)NC1 | 12.2% | -2.7% | inactive
14 | N[C@@H](Cc1ccc(O)c(I)c1)C(=O)O | 9.71% [at 17.2 µM] | -2.26% [at 17.2 µM] | –
15 | CCN(c1nc(N)c(C(=O)N=C(N)N)nc1Cl)C(C)C | 29.9% | -3.34% | –
16 | Cn1ccnc1 | -6.19% | -1.47% | inactive
17 | NCCCCN=C(N)N | -8.22% | -4.07% | –
18 | O=C1Nc2ccc(I)cc2/C1=C/c1cc(Br)c(O)c(Br)c1 | – | -120% (active) | 2.51 µM (active) and 794 nM (active)
19 | N[C@@H](CS(=O)O)C(=O)O | – | – | inactive
20 | Cc1nc(N=Nc2ccc(S(=O)(=O)O)cc2S(=O)(=O)O)c(COP(=O)(O)O)c(C=O)c1O | -10.9% | 2.46% | –
21 | C#CCn1c(=O)c2c(ncn2C)n(C)c1=O | 8.56% | 5.67% | –
22 | COc1cc(/C=C(\C#N)C(=O)c2ccc(O)c(O)c2)cc(I)c1O | – | 8.66% | 15.8 µM (active)
23 | CCCCCCC/C=C\CCCCCCCCC(=O)O | 12.5% | -3.56% | –
